Drawing on PubChem BioAssay AID602393 (Broad Institute, 2012), this text covers reporter increase for 76 compounds.

Screen size: about 350,000 compounds; about 7,000 (2%) were called active. Rule as the data show it: active = activation above about 40%; inconclusive = no clear call, values can overlap the other calls; inactive = below that. Shown is part of a subset that was picked to be rich in actives.

This test is described as follows: Bmi1 luciferase reporter increase in mESCs, primary screen, esBAF inhibitor project, mouse ES cells, Bmi1 luciferase knock-in, single point (AID 602393).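 Also: 0% = median of the plate's neutral control wells and 100% = double that signal; a rise in the Bmi1 reporter signal indicates esBAF inhibition.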 Particulars: 24 h, at 12.5 µM, hits give high values, 100% = twice the neutral-well signal. Background: In a reporter assay the amount or activity of a reporter protein is the signal.
Consider `O=C(C[C@@H]1C[C@H]2c3cc(NS(=O)(=O)c4ccc(F)cc4)ccc3O[C@H]2[C@@H](CO)O1)NCc1ccccc1F`, for which the reporter increase is 12.4% (inactive).
Consider `COc1ccc(CCNC(=O)c2cc(-c3ccc4c(c3)OCO4)on2)cc1OC`, for which the reporter increase was 0.657% (inactive).
Under `O=C(Nc1ccccc1)c1ccc2nsnc2c1` stands 28.4% (inactive).
In the case of `O=C(NC1=NCCS1)c1ccc(Cl)s1` it was 56.6% (active); in that of `CCC(=O)Nc1ccc2c(c1)C(=O)N(C)[C@@H]1CC[C@@H](CC(=O)N[C@@H](C)c3ccccc3)O[C@@H]1CO2`, -1.27% (inactive).
As for `COc1cccc(CNc2nc3nc4c(c(=O)n3[nH]2)CCC4)c1`, the reporter increase is -1.38% (inactive).
In the case of `Cc1ccc(-c2csc(N(Cc3ccco3)C(=O)c3cccs3)n2)cc1` it was 2.94% (inactive); in that of `COc1ccc(CNC(=O)c2ccc3oc(C(C)C)nc3c2)cc1`, 47.5% (active); in that of `CCCC(=O)Nc1ccc2c(c1)C(=O)N(C)[C@@H]1CC[C@H](CC(=O)Nc3cn(C)nc3C)O[C@H]1CO2`, -3.47% (inactive).
Consider `CCCNC(=O)C[C@@H]1C[C@@H]2c3cc(N(C)C)ccc3O[C@@H]2[C@H](CO)O1`, for which the reporter increase is 1.01% (inactive).
Regarding `CCCN(C)C[C@@H]1Oc2cc(C#Cc3ccc(F)cc3)ccc2S(=O)(=O)N([C@H](C)CO)C[C@H]1C`, the reporter increase is -2.93% (inactive).
Turning to `Nc1cc(N)nc(SCc2ccc(Cl)cc2)n1`, the reporter increase was 33.3% (inactive).
With `COc1ccc(CN2C(=O)C(C)S/C2=N/N=C/c2ccco2)cc1` (stereo unspecified), the reporter increase was 70.2% (active).
For the compound `COCC#Cc1cnc2c(c1)C(=O)N([C@H](C)CO)C[C@H](C)[C@@H](CN(C)C(=O)Nc1cc(F)ccc1F)O2`, the reporter increase is 6.3% (inactive).
In the case of `CCCNC(=O)N1C[C@H]2[C@@H](c3ccccc31)[C@@H](CO)N2C(=O)NCCC` it was -2.97% (inactive); in that of `O=C(O)C[C@H]1C[C@@H]2c3cc(NC(=O)Nc4ccc(C(F)(F)F)cc4)ccc3O[C@@H]2[C@@H](CO)O1`, 2.29% (inactive).
In the case of `COC(=O)C[C@@H]1CC[C@@H]2[C@H](COc3ccc(NC(=O)c4ccccc4OC)cc3C(=O)N2C)O1` it was -4.7% (inactive); in that of `CC(=O)c1cnc(SCC(=O)O)nc1C`, -5.69% (inactive).
Take `CC(c1ccccn1)N(C)C(=O)c1ccc2nc(Cc3cccc(Cl)c3)oc2c1` (stereo unspecified): the reporter increase is 73.4% (active).
On to `O=C(C[C@H]1CC[C@@H]2[C@H](COC[C@@H](O)CN2Cc2cc(F)cc(F)c2)O1)NC1CCC1`, for which the reporter increase is 2.1% (inactive).
Under `O=C(C[C@@H]1CC[C@H]2NC[C@H](O)COC[C@@H]2O1)NCCN1CCCCC1` stands 6.52% (inactive).
Under `C[C@@H]1CN([C@H](C)CO)S(=O)(=O)c2ccc(C3=CCCC3)cc2O[C@H]1CN(C)C(=O)CC1CC1` stands -4.31% (inactive).
As for `C[C@@H]1CN([C@@H](C)CO)C(=O)Cc2cc(NC(=O)CCCCCC(=O)Nc3ccccc3N)ccc2O[C@H]1CN(C)Cc1ccc(Cl)c(Cl)c1`, the reporter increase is -6.35% (inactive).
With `Cc1cccc(NC(=O)Cc2ccc(Br)cc2)n1`, the reporter increase is 44.9% (active).
In the case of `CO[C@H]1CN(C)C(=O)c2cc(NS(=O)(=O)CC(F)(F)F)ccc2OC[C@@H](C)N(C(=O)c2ccc3c(c2)OCO3)C[C@@H]1C` it was 2.12% (inactive).
With `C[C@@H]1CCCCO[C@H](CN(C)Cc2ccc3c(c2)OCO3)[C@@H](C)CN([C@H](C)CO)C(=O)c2cc(N(C)C)ccc2O1`, the reporter increase was 0.519% (inactive).
As to `COc1ccccc1-c1cn(CC[C@H]2CC[C@H](NC(=O)Cc3ccccn3)[C@H](CO)O2)nn1`, the reporter increase is 0.363% (inactive).
Under `Cc1csc(NC(=O)CN2CCCCCC2)n1` stands -1.61% (inactive); under `CCN1C(=O)/C(=C2\SC(N3CCCCC3)=NC2=O)c2ccccc21`, 65% (active).
In the case of `CO[C@@H]1CN(C)C(=O)c2cc(NC(=O)C3CCC3)ccc2OC[C@H](C)N(C(=O)CN(C)C)C[C@@H]1C` it was -3.99% (inactive); in that of `COc1ccc(CNC(=O)[C@H](Cc2c[nH]c3ccccc23)NC(C)=O)cc1OC`, 3.18% (inactive).
In the case of `Cn1c(SCc2c(F)cccc2Cl)nnc1-c1cnccn1` it was 59% (active); in that of `C[C@@H]1CN([C@@H](C)CO)C(=O)Cc2cc(NS(=O)(=O)c3cccs3)ccc2O[C@H]1CN(C)S(=O)(=O)c1ccc(F)cc1`, -3.47% (inactive); in that of `COc1ccc(NC(=O)Nc2ccc3c(c2)C(=O)N([C@H](C)CO)C[C@@H](C)[C@H](CN(C)C(=O)Cc2ccccc2)OCCCC[C@H](C)O3)cc1`, 15.2% (inactive).
Turning to `O=C(NCCNc1ccccc1[N+](=O)[O-])c1ccccc1F`, the reporter increase was 62.1% (active).
As for `CO[C@H]1CC[C@@H]2CCOc3c(C#N)cccc3C(=O)N(C)C[C@@H](OC)[C@H](C)C(=O)N(C)C[C@H]1O2`, the reporter increase is 3.07% (inactive).
Consider `C[C@@H]1CN([C@@H](C)CO)C(=O)c2cc(NC(=O)C3CCCCC3)ccc2O[C@@H](C)CCCCO[C@H]1CN(C)C(=O)Nc1ccc2c(c1)OCO2`, for which the reporter increase is 7.74% (inactive).
Under `COc1cccc(S(=O)(=O)N[C@H]2C=C[C@H](CC(=O)NC3Cc4ccccc4C3)O[C@H]2CO)c1` stands -3.77% (inactive); under `CCC1C(=O)NCCN1C(=O)c1ccc2nc(Cc3ccc(OC)cc3)oc2c1` (stereo unspecified), 0.998% (inactive).
In the case of `Cc1ccc(S(=O)(=O)/N=C(/Nc2ccccn2)c2ccc(Cl)cc2)cc1`, the reporter increase was 45.6% (active).
Turning to `COc1ccc(-c2ccc3c(c2)[C@@H]2[C@@H](CCN2S(=O)(=O)c2ccccc2F)[C@H](CO)N3)cc1`, the reporter increase is -0.198% (inactive).
In the case of `O=C(NNC(=O)c1ccc2ccccc2c1)c1ccc(Cl)cc1`, the reporter increase is -2.35% (inactive).
Under `O=C(C[C@H]1C[C@@H]2c3cc(NC(=O)C4CCC4)ccc3O[C@@H]2[C@@H](CO)O1)NCCN1CCCCC1` stands -1.5% (inactive); under `Cc1ccc(S(=O)(=O)N(C)C[C@@H]2Oc3c(NS(C)(=O)=O)cccc3C(=O)N([C@@H](C)CO)C[C@H]2C)cc1`, -2.2% (inactive); under `C[C@H](NC(=O)C[C@@H]1C=C[C@H](NC(=O)CN2CCOCC2)[C@H](CO)O1)c1ccccc1`, -6.32% (inactive).
Regarding `Cc1ccccc1OCC(=O)Nc1nnc(S(=O)(=O)N2CCCC2)s1`, the reporter increase is 1.57% (inactive).
Take `O=C(c1nnc(-c2ccc(Cl)cc2)o1)C1CCCC1`: the reporter increase was 19.6% (inactive).
In the case of `COc1ccc(NC(=O)N(C)C[C@H]2OCCCC[C@@H](C)Oc3ccc(NS(=O)(=O)c4ccc(F)cc4)cc3C(=O)N([C@@H](C)CO)C[C@@H]2C)cc1` it was 1.41% (inactive); in that of `Cc1c(C(N)=O)sc2ncn(CCOc3ccccc3)c(=O)c12`, 16.1% (inactive); in that of `O=C(NCCCn1ccnc1)c1cc(-c2ccccc2)on1`, 47.2% (active).
Under `CCC(=O)Nc1ccc2c(c1)OC[C@@H](C)N(CC1CC1)C[C@H](C)[C@H](OC)CN(C)C2=O` stands 2.9% (inactive); under `Cc1noc(C)c1S(=O)(=O)N(C)C[C@@H]1OCCCC[C@@H](C)Oc2ccc(NC(=O)c3ccccc3)cc2C(=O)N([C@@H](C)CO)C[C@@H]1C`, 4.85% (inactive).
Under `COc1ccccc1S(=O)(=O)N[C@@H]1CC[C@H](CC(=O)N2CCN(C)CC2)O[C@@H]1CO` stands 0.975% (inactive); under `O=C(/C=C/c1ccco1)Nc1ccc(Oc2ccccc2)cc1`, 78% (active).
`O=C(C1CCC(=O)N(C2CC2)C1)N1CCN(c2ccc(Cl)cc2)CC1` (stereo unspecified): the reporter increase was -7.88% (inactive).
In the case of `Cc1ccc(S(=O)(=O)/N=C(/Nc2ccc3[nH]c(=O)[nH]c3c2)c2ccccc2)cc1` it was 3.61% (inactive); in that of `C[C@@H]1CN([C@@H](C)CO)C(=O)c2cc(NC(=O)Cc3ccccc3)ccc2O[C@@H](C)CCCCO[C@H]1CN(C)C(=O)Nc1cccc2ccccc12`, 1.67% (inactive); in that of `Cn1c(CCN2CCCC2)nc2cc(NS(=O)(=O)c3ccccc3)ccc21`, 1.19% (inactive).
Under `CS(=O)(=O)Nc1ccc2c(c1)[C@@H]1C[C@H](CC(=O)NCc3ccccn3)O[C@@H](CO)[C@@H]1O2` stands 0.762% (inactive).
Under `C[C@H]1CN([C@@H](C)CO)C(=O)c2cccc(NC(=O)Nc3ccccc3)c2O[C@H]1CN(C)Cc1ccc(C(F)(F)F)cc1` stands -0.852% (inactive); under `C[C@@H]1CN([C@@H](C)CO)S(=O)(=O)c2ccc(C#Cc3ccccc3F)cc2O[C@H]1CN(C)C(=O)c1ccc2c(c1)OCO2`, 0.756% (inactive); under `CCS(=O)(=O)n1nc(-c2ccccc2)nc1SCc1ccccc1`, 45.9% (active).
Turning to `CCCNC(=O)[C@@H]1[C@@H](CO)[C@@H]2Cn3c(ccc(/C=C/c4ccccc4)c3=O)[C@H]1N2CCC`, the reporter increase was -5.3% (inactive).
For `Cc1c(C(=O)N2CCCc3ccccc32)sc2nc(-c3ccccc3)cn12`, the reporter increase is 69.3% (active).
In the case of `COCC(=O)Nc1ccc2c(c1)C(=O)N(C)[C@@H]1CC[C@H](CC(=O)NCC3CC3)O[C@@H]1CO2` it was -2.01% (inactive); in that of `CCC(=O)N(C)C[C@H]1Oc2ncc(-c3ccccc3OC)cc2C(=O)N([C@H](C)CO)C[C@H]1C`, 2.4% (inactive).
In the case of `Cc1ccc(OCc2nc(C#N)c(N3CCCC3)o2)cc1` it was 6.84% (inactive).
Under `COc1ccc(-c2noc(CCC(=O)N3CCN(c4cccc(C)c4)CC3)n2)cc1` stands -6.31% (inactive); under `Cc1occc1C(=O)Nc1cccc(Cn2cccn2)c1`, 10.4% (inactive); under `O=C(CSc1nc2ccccc2c(=O)n1-c1ccccc1F)N1CCOCC1`, -4.38% (inactive).
`C[C@@H]1CCCCO[C@@H](CN(C)S(=O)(=O)c2cn(C)cn2)[C@@H](C)CN([C@H](C)CO)C(=O)c2cc(NC(=O)c3ccncc3)ccc2O1`: the reporter increase was 2.55% (inactive).
Under `Cn1c(SCC(=O)c2ccc(F)cc2)nnc1-c1ccccn1` stands 39.1% (inactive); under `Cc1ccc(S(=O)(=O)N2CCN(C(=O)COC(=O)c3c(C)noc3C)CC2)c(C)c1`, 0.794% (inactive).
Under `O=C(NCC1CCCCC1)NCC1CCCCC1` stands 44.8% (active); under `O=C(Cc1ccccc1)N1C[C@@H]2[C@H](c3ccccc31)[C@@H](CO)N2C(=O)Nc1ccc(F)cc1`, -2.51% (inactive).
Under `Cc1ccccc1CC1(CO)CCCN(C(=O)c2cc(-c3ccccc3)no2)C1` (stereo unspecified) stands -3.48% (inactive).
